PubChem BioAssay (NCI)
This is part of a sample that, as a whole, favours compounds with a hit. Of some 79,000 tested, about 15% had one in any assay. Active and inactive are the calls of the source. No stated cut-off is given here; in the data, active means growth inhibition above about 70%; inactive means the rest.

How the values were obtained:
[1] = NCI Yeast Anticancer Drug Screen. Data for the rad52 strain (AID 147);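 further: 0% = growth of vehicle-treated control cultures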; conditions: S. cerevisiae rad52 mutant growth inhibition, hits give high values
Procedure, shortened: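 Screen used a yeast mutant impaired in DNA repair. After compound exposure, growth was measured. Values reflect inhibition compared with vehicle-treated cells.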

[2] = NCI Yeast Anticancer Drug Screen. Data for the wt1 strain (AID 149);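 further: 0% = growth of vehicle-treated wt1 cultures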; conditions: S. cerevisiae wt1 strain (SPY 50644) growth inhibition, hits give high values
Procedure, shortened: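 Readout: yeast growth inhibition, normalised to vehicle controls, in the wt1 strain exposed to test compounds.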

[3] = NCI Yeast Anticancer Drug Screen. Data for the rad50EPP+ strain (AID 151);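 further: 0% = growth of vehicle-treated control cultures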; conditions: S. cerevisiae rad50 mutant strain, hits give high values
Procedure, shortened: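 Exposing the rad50EPP+ strain to each compound, growth was compared with vehicle-only cultures to give inhibition.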

[4] = NCI Yeast Anticancer Drug Screen. Data for the mgt1 strain (AID 153); conditions: S. cerevisiae mgt1 mutant growth inhibition, hits give high values
Procedure, shortened: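 Genetically defined yeast (mgt1) treated with compound; inhibition of growth expressed against vehicle-treated controls.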

[5] = NCI Yeast Anticancer Drug Screen. Data for the rad50 strain (AID 155);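 further: 0% = growth of vehicle-only cultures of the same strain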; conditions: S. cerevisiae rad50 strain growth inhibition, hits give high values
Procedure, shortened: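 Compounds were tested on a yeast strain with an engineered DNA damage repair alteration; the reported value is growth inhibition normalised to vehicle treatment.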

[6] = NCI Yeast Anticancer Drug Screen. Data for the mec2-1 strain (AID 157); conditions: S. cerevisiae mec2-1 strain, hits give high values
Procedure, shortened: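 Readout is yeast growth inhibition, normalised to vehicle-treated controls, in the mec2-1 strain exposed to compound.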

[7] = NCI Yeast Anticancer Drug Screen. Data for the rad14 strain (AID 159);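 further: 0% = growth of vehicle-treated control cultures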; conditions: S. cerevisiae rad14 strain growth inhibition, hits give high values
Procedure, shortened: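 Compound-treated yeast with a defined DNA-repair lesion; growth inhibition normalised to vehicle-treated cultures.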

[8] = NCI Yeast Anticancer Drug Screen. Data for the sgs1 mgt1 strain (AID 161);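 further: 0% = growth of cultures given vehicle only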; conditions: S. cerevisiae sgs1 mgt1 strain, hits give high values
Procedure, shortened: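 Growth of a repair-deficient yeast mutant was monitored after compound treatment and expressed as inhibition relative to vehicle-treated cultures.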

[9] = NCI Yeast Anticancer Drug Screen. Data for the CLN2oe strain (AID 163);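 further: 0% = growth of vehicle-only control cultures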; conditions: S. cerevisiae CLN2oe strain, hits give high values
Procedure, shortened: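 Values reflect how much compound exposure reduced yeast growth, referenced to vehicle-exposed cells. Assay organism is a strain with a defined genetic change affecting cell-cycle control.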

[10] = NCI Yeast Anticancer Drug Screen. Data for the cln2 rad14 strain (AID 165);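 further: 0% = growth equal to vehicle treated cultures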; conditions: S. cerevisiae cln2 rad14 strain, hits give high values
Procedure, shortened: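 Relative to vehicle controls, growth inhibition of compound-treated cln2 rad14 yeast was recorded.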

[11] = NCI Yeast Anticancer Drug Screen. Data for the bub3 strain (AID 167); conditions: S. cerevisiae bub3 mutant strain, hits give high values
Procedure, shortened: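 Growth of a checkpoint-deficient yeast mutant is measured after compound exposure. Values represent inhibition relative to vehicle.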

[12] = NCI Yeast Anticancer Drug Screen. Data for the wt2 strain (AID 169);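 further: 0% = growth of vehicle-treated yeast cultures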; conditions: S. cerevisiae wt2 strain growth inhibition, hits give high values
Procedure, shortened: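 Values express reduction in yeast growth under compound treatment, referenced to vehicle-treated cells.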

[13] = NCI Yeast Anticancer Drug Screen. Data for the mlh1 strain (AID 171);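 further: 0% = growth of vehicle-treated control cultures of the same strain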; conditions: S. cerevisiae mlh1 strain growth inhibition, hits give high values
Procedure, shortened: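 Steps: expose the defined-mutant yeast strain to compound; expose a parallel culture to vehicle; measure growth; express compound effect as inhibition relative to the vehicle culture.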

[14] = NCI Yeast Anticancer Drug Screen. Data for the sgs1 strain (AID 173);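 further: 0% = growth of vehicle-only control cultures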; conditions: S. cerevisiae sgs1 mutant, hits give high values
Procedure, shortened: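 Treat defined-mutant yeast with compound; measure growth; calculate inhibition relative to vehicle-treated cells.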

[15] = NCI Yeast Anticancer Drug Screen. Data for the mlh1 rad18 strain (AID 175); conditions: S. cerevisiae mlh1 rad18 strain growth inhibition, hits give high values
Procedure, shortened: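 Test agents were incubated with a yeast strain of defined genotype (DNA damage repair defect). Inhibition of growth was derived by comparison with vehicle-exposed cultures.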

[16] = NCI Yeast Anticancer Drug Screen. Data for the rad18 strain (AID 177); conditions: S. cerevisiae rad18 mutant growth inhibition, hits give high values
Procedure, shortened: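 A genetically defined yeast mutant impaired in DNA damage repair was treated with test compounds, then its growth was measured against cultures receiving vehicle alone.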

[17] = at 5.0 µM (retest, dose inferred, filed as 0.5)
[18] = at 50.0 µM (retest, dose inferred, filed as 5.0)

Measured: growth inhibition

O=c1c2ccccc2nc(-c2ccc(Cl)cc2)n1O
inactive: [2]; at 1.2 µM 61% | [3]; at 1.2 µM 47% | [4]; at 1.2 µM 60% | [5]; [17] 28% | [6]; at 1.2 µM 50% | [6]; at 3.7 µM 56% | [6]; [17] 10% | [8]; [17] 46% | [9]; at 1.2 µM 21% | [9]; at 3.7 µM 26% | [9]; at 11.0 µM 66% | [10]; [17] -23% | [11]; at 1.2 µM 62% | [11]; [17] 23% | [15]; [17] 48%
active: [1]; at 1.2 µM 81% | [1]; at 3.7 µM 95% | [1]; at 11.0 µM 96% | [1]; at 33.0 µM 96% | [1]; at 100.0 µM 94% | [2]; at 3.7 µM 89% | [2]; at 11.0 µM 96% | [2]; at 33.0 µM 96% | [2]; at 100.0 µM 96% | [3]; at 3.7 µM 85% | [3]; at 11.0 µM 91% | [3]; at 33.0 µM 91% | [3]; at 100.0 µM 90% | [4]; at 3.7 µM 90% | [4]; at 11.0 µM 94% | [4]; at 33.0 µM 94% | [4]; at 100.0 µM 93% | [5]; at 1.2 µM 80% | [5]; at 3.7 µM 93% | [5]; at 11.0 µM 96% | [5]; at 33.0 µM 95% | [5]; [18] 98% | [5]; at 50.0 µM 97% | [5]; at 100.0 µM 95% | [6]; at 11.0 µM 83% | [6]; at 33.0 µM 84% | [6]; [18] 97% | [6]; at 50.0 µM 96.7% | [6]; at 100.0 µM 88% | [7]; at 1.2 µM 98% | [7]; at 3.7 µM 98% | [7]; at 11.0 µM 98% | [7]; at 33.0 µM 98% | [7]; at 100.0 µM 98% | [8]; [18] 98% | [8]; at 50.0 µM 96.7% | [9]; at 33.0 µM 73% | [9]; at 100.0 µM 71% | [10]; [18] 84% | [10]; at 50.0 µM 87.8% | [11]; at 3.7 µM 75% | [11]; at 11.0 µM 78% | [11]; at 33.0 µM 82% | [11]; [18] 97% | [11]; at 50.0 µM 87.5% | [11]; at 100.0 µM 72% | [12]; at 1.2 µM 92% | [12]; at 3.7 µM 96% | [12]; at 11.0 µM 96% | [12]; at 33.0 µM 96% | [12]; at 100.0 µM 96% | [13]; at 1.2 µM 72% | [13]; at 3.7 µM 90% | [13]; at 11.0 µM 93% | [13]; at 33.0 µM 92% | [13]; at 100.0 µM 94% | [14]; at 1.2 µM 96% | [14]; at 3.7 µM 96% | [14]; at 11.0 µM 97% | [14]; at 33.0 µM 96% | [14]; at 100.0 µM 95% | [15]; [18] 98% | [15]; at 50.0 µM 96.1% | [16]; at 1.2 µM 94% | [16]; at 3.7 µM 96% | [16]; at 11.0 µM 97% | [16]; at 33.0 µM 96% | [16]; at 100.0 µM 95%
